Compounds with a hit are over-represented: about 11% of the library has one in this group of screens.
Vaccinia mCherry – vaccinia inhibition (mCherry reporter); Vaccinia virus mCherry reporter infection, fluorescence; Potency, µM (series often up to 36.5 µM), actives largely listed as inhibitors; 0.63% of 310,000 active; AID 720579; calls by dose curve; tested in A549 cells; further: nearly all actives have a fitted effect of over 35% in size
Pf growth 48h – inhibits P. falciparum growth in the first generation, 48 h | P. falciparum luciferase growth in erythrocytes, 48 h | 5.9% of 310,000 active | Potency, µM (doses to about 28.7 µM), most hits filed as inhibitors
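Luciferase-expressing parasites in RBCs, 2% Hct / 0.1% parasitemia final; RPMI 1640 + 0.5% Albumax; 37 C, 5% CO2, one generation; luminescence read-out, lower signal = inhibition.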
HCV inhibitor – blocks hepatitis C virus. Huh7.5.1 HCVcc-Cre infection, luciferase reporter, 44 h. Potency, µM (top dose mostly 41.8 µM), hits mostly inhibitors. 3.4% of 340,000 active. AID 651820
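1,000 cells/well; 4 h culture; + compound; + HCVcc-Cre (~0.5 moi); 44 h; luciferase substrate, RT 15 min; read 15 sec.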
NS1 inh – blocks influenza NS1 protein function; Potency, µM (highest dose often 46.1 µM); 0.4% of 270,000 active; AID 2326; calls by dose curve; further: actives are rising curves; nearly all actives have a fitted effect of over 50% in size
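A cell-based growth assay was used: compounds that relieve NS1-induced slow growth of budding yeast raise OD600. Assay medium was yeast nitrogen base with ammonium sulphate and -URA supplement, pH 6.0, with 2% galactose.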
Pf growth 96h – P. falciparum growth inhibition at 96 hours; AID 504834; 6.9% of 320,000 active; Potency, µM (highest dose often 28.7 µM), usual class: inhibitors; P. falciparum luciferase reporter growth, 96 h
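Compounds incubated with erythrocytes infected by luciferase-expressing P. falciparum (2% hematocrit, 0.05% parasitemia final) for 96 hours, 37 C in 5% CO2. Growth inhibition scored as decreased luciferase luminescence.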
Vaccinia Venus – vaccinia inhibition (Venus reporter); 0.46% of 330,000 active; Vaccinia virus Venus reporter expression, fluorescence; Potency, µM (titrated, usually from 36.5 µM), most hits filed as inhibitors; calls by dose curve; tested in A549 cells; further: nearly all actives have a fitted effect of over 30% in size
Of the large screens only hits and unclear results are named; the others gave an inactive call; ! = a repeat was not active. Unless noted, the call rests on the fitted dose curve; in most records, active means well fitted inhibition curve with a large enough effect; inconclusive means small, poorly fitted or top-dose-only effect, or another doubt; inactive means no such curve, though single readings can be large or run the other way.

O=C(Nc1ccc(N2CCOCC2)cc1)c1cc2c(s1)CCCC2	HCV inhibitor 4µM
Cc1ccc(-c2[nH]c3ccccc3c2SCCNC(=O)c2cc3ccccc3oc2=O)cc1	Pf growth 48h inconclusive, NS1 inh inconclusive, Pf growth 96h 5.9µM
O=C(Nc1cccc(-c2ccc(N3CCOCC3)nn2)c1)c1ccc(Cl)cc1	HCV inhibitor inconclusive (no result: NS1 inh)
Cc1ccc(C(=O)Nn2c(C)nc3ccccc3c2=O)cc1C	Pf growth 96h 13µM (no result: Vaccinia mCherry, Vaccinia Venus)
O=C(Nc1ccc(N2CCOCC2)cc1)c1cc2c(s1)CCCCC2	Pf growth 48h inconclusive, HCV inhibitor 11µM, Pf growth 96h inconclusive
N[C@@H](Cc1ccc(N(CCCl)CCCl)cc1)C(=O)O	Pf growth 48h inconclusive, HCV inhibitor inconclusive, Pf growth 96h 9.5µM! (no result: NS1 inh)
O=C(c1cccnc1)N1CCC(Oc2ccc(C(=O)N3CCCCO3)cc2)CC1	none
O=C(C1COc2ccccc2O1)N1CCN(c2ccccc2F)CC1 (stereo not given)	Pf growth 48h 12µM, Pf growth 96h inconclusive
CCN(Cc1nc2cc(Cl)ccc2c(=O)[nH]1)C(=O)COc1ccccc1Cc1ccccc1	Pf growth 48h inconclusive, Pf growth 96h inconclusive (no result: Vaccinia mCherry, NS1 inh, Vaccinia Venus)
CCC[C@@H]1O[C@@H]2C[C@@H]3[C@H]4CCC5=CC(=O)C=C[C@@]5(C)[C@H]4[C@H](O)C[C@@]3(C)[C@@]2(C(=O)CO)O1	Pf growth 48h 11µM, Pf growth 96h 4.8µM (no result: Vaccinia mCherry, HCV inhibitor, NS1 inh, Vaccinia Venus)
CC1(C)OC(=O)C(=CNc2ccccn2)C(=O)O1	none
CC[N+](C)(C)Cc1ccccc1Br	Pf growth 48h inconclusive, Pf growth 96h 3.2µM
CCCc1cc2c(=O)c(-c3ccccn3)c(C)oc2cc1O	Pf growth 48h inconclusive, Pf growth 96h 9.3µM
COc1ccccc1OCC(=O)Nc1ccc(S(=O)(=O)N2CCCCCC2)cc1	HCV inhibitor 1.58µM, Pf growth 96h inconclusive
COc1ccc(/C=C\c2onc(C)c2S(=O)(=O)N2CCC(C(=O)NCc3ccco3)CC2)cc1	Pf growth 48h inconclusive, Pf growth 96h 13µM
CCOc1ccc(-c2nnn(CC(=O)c3ccc4c(c3)OCCO4)n2)cc1	HCV inhibitor inconclusive, Pf growth 96h inconclusive
CCOc1ccc(S(=O)(=O)N2CCN(C(=S)NCc3ccco3)CC2)cc1	Pf growth 48h 2.9µM, Pf growth 96h 2.3µM
Cc1ccc(NC(=O)c2ccc(NCCCN3CCOCC3)c([N+](=O)[O-])c2)cc1Cl	Vaccinia mCherry inconclusive, Pf growth 48h 2.33µM, HCV inhibitor 11.2µM, Vaccinia Venus inconclusive
Nc1cc(OC(=O)c2c(F)cccc2Cl)nn1S(=O)(=O)c1ccccc1	Pf growth 96h 10µM
C=CCn1c(O)c(CN2CCOCC2)c(C)c(C#N)c1=O	Pf growth 96h inconclusive (no result: Vaccinia mCherry)
COC(=O)c1ccc(COC(=O)c2cc3ccccc3oc2=O)cc1	Pf growth 96h inconclusive (no result: Vaccinia mCherry, Vaccinia Venus)
COC(=O)COc1ccc2oc(=O)cc(-c3cc4ccccc4o3)c2c1	none (no result: Vaccinia mCherry, Vaccinia Venus)
CCOc1ccc(S(=O)(=O)N2CCC(C(=O)NCc3ccco3)CC2)cc1	Pf growth 48h 9.3µM
COc1ccccc1NS(=O)(=O)c1ccc(N/N=C/c2ccccc2OCC(=O)O)c([N+](=O)[O-])c1	Pf growth 48h inconclusive, Pf growth 96h inconclusive (no result: NS1 inh)
COc1cccc(OC)c1OCC(=O)Nc1ccc(S(=O)(=O)N2CCCC2)cc1	HCV inhibitor 8.91µM (no result: Vaccinia mCherry, Pf growth 48h, NS1 inh, Pf growth 96h, Vaccinia Venus)
COc1cc(/C=C/C(=O)OCc2csc(CC(=O)Nc3ccc(C)cc3)n2)ccc1OCC#N	Pf growth 48h inconclusive, HCV inhibitor inconclusive, Pf growth 96h 13µM (no result: Vaccinia mCherry, NS1 inh, Vaccinia Venus)
CCCCSc1nnc(CNC(=O)C23CC4CC(CC(C4)C2)C3)n1Cc1ccccc1	Vaccinia mCherry inconclusive, Pf growth 48h 13.1µM, HCV inhibitor inconclusive, Pf growth 96h inconclusive, Vaccinia Venus inconclusive
CC(C)c1ccc(NC(=O)CSc2nnc(CN3CCOCC3)n2C)cc1	Pf growth 48h inconclusive
COc1ccc(C(C)=O)cc1	none (no result: Pf growth 48h, HCV inhibitor, NS1 inh, Pf growth 96h)
O=C(O)c1ccc(/C=C/c2nc3ccccc3c(=O)n2-c2ccc(Br)cc2)cc1	Pf growth 48h inconclusive, Pf growth 96h 13.1µM
O=C(Nc1ccccc1N1CCOCC1)c1cc2c(s1)CCCCC2	none (no result: NS1 inh)
Cc1ccccc1Cn1ccc(NC(=O)c2nn(C)cc2[N+](=O)[O-])n1	Vaccinia mCherry inconclusive, HCV inhibitor inconclusive, Vaccinia Venus inconclusive
Cc1c(N=C2C=CC(=O)c3ccccc32)c(=O)n(-c2ccccc2)n1C	Vaccinia mCherry inconclusive, Pf growth 48h inconclusive, Pf growth 96h 15µM, Vaccinia Venus inconclusive (no result: NS1 inh)
CCCCn1c(CNC(=O)C23CC4CC(CC(C4)C2)C3)nnc1SC(C)CC (stereo not given)	Pf growth 48h 10.4µM, Pf growth 96h inconclusive
CCN(CC)S(=O)(=O)c1ccc2c(c1)N(CC(=O)Nc1c(C)cccc1C)C(=O)C1CCCN21 (stereo not given)	none (no result: Pf growth 48h, HCV inhibitor, NS1 inh, Pf growth 96h)
C/C=C/c1cc(CN2CCN(c3ccccc3)CC2)c(O)c(OC)c1	Pf growth 48h 1.3µM, Pf growth 96h 1.7µM (no result: Vaccinia mCherry, NS1 inh, Vaccinia Venus)
O=C(NCCc1ccc(F)cc1)c1cc2ccccc2oc1=O	none (no result: Vaccinia mCherry, Vaccinia Venus)
Cc1ccc(C(C)C)c(OCC(=O)N2CCN(Cc3nc4cc([N+](=O)[O-])ccc4n3C)CC2)c1	Pf growth 96h 11.7µM
COc1cc(S(=O)(=O)N(Cc2ccccc2)CC2CCCO2)ccc1-n1cnnn1 (stereo not given)	none
CCOc1ccc(S(=O)(=O)N2CCC(C(=O)Nc3cc(S(C)(=O)=O)ccc3Cl)CC2)cc1	Pf growth 48h 10µM, Pf growth 96h inconclusive (no result: Vaccinia mCherry, NS1 inh, Vaccinia Venus)
O=C1[C@@H]2CSC(c3ccc(C(F)(F)F)cc3)N2C(=O)N1c1ccccc1 (stereo not given in full)	none (no result: Pf growth 48h, HCV inhibitor, NS1 inh, Pf growth 96h)
Cc1c(N=C2C=C(Br)C(=O)C(Br)=C2)c(=O)n(-c2ccccc2)n1C	Pf growth 96h inconclusive
O=c1c2ccccc2nc(/C=C/c2ccc(O)cc2)n1-c1ccccc1O	Pf growth 48h 9.28µM, Pf growth 96h inconclusive (no result: Vaccinia mCherry, Vaccinia Venus)
CC1CC(C)CN(S(=O)(=O)c2ccc(C(=O)NCc3ccco3)cc2)C1 (stereo not given)	Pf growth 48h inconclusive, HCV inhibitor inconclusive, Pf growth 96h 8.3µM (no result: NS1 inh)
CCN(CC(=O)Nc1c(F)cccc1F)C(=O)c1ccc(=O)n(Cc2ccccc2)n1	none
OC1(c2ccccc2)CNCCc2ccccc21 (stereo not given)	none (no result: Vaccinia mCherry, Vaccinia Venus)
O=C(c1ccncc1)N1CCN(S(=O)(=O)c2ccc3ccccc3c2)CC1	HCV inhibitor inconclusive (no result: Vaccinia mCherry, Vaccinia Venus)
CC1(C)CC2(C)OC(=N)C1(C#N)C2(C#N)C#N (stereo not given)	none
CN(C)S(=O)(=O)c1ccc(C(=O)NCCSc2c(-c3ccc(Cl)cc3)[nH]c3ccccc23)cc1	none (no result: Pf growth 48h, HCV inhibitor, NS1 inh, Pf growth 96h)
